Results: the supplement of paper PMC11732987, “Enantioselective OTUD7B fragment discovery through chemoproteomics screening and high-throughput optimisation” (Communications Chemistry, 2025)

Assays:
Assay in all cases: log2 ratio of Biotin-Ahx-Ub-VS probe labelling (fragment/DMSO); higher = less target engagement (more negative = stronger competition), active = hit call of the paper (q ≤ 0.05, log2 ratio ≤ -1)
Conditions in all cases: compound concentration: 200 uM; treatment time: 3 h
USP34 = USP34 (UniProt Q70CQ2)
Sequence of USP34 (Q70CQ2 whole entry, the tested form may be a part): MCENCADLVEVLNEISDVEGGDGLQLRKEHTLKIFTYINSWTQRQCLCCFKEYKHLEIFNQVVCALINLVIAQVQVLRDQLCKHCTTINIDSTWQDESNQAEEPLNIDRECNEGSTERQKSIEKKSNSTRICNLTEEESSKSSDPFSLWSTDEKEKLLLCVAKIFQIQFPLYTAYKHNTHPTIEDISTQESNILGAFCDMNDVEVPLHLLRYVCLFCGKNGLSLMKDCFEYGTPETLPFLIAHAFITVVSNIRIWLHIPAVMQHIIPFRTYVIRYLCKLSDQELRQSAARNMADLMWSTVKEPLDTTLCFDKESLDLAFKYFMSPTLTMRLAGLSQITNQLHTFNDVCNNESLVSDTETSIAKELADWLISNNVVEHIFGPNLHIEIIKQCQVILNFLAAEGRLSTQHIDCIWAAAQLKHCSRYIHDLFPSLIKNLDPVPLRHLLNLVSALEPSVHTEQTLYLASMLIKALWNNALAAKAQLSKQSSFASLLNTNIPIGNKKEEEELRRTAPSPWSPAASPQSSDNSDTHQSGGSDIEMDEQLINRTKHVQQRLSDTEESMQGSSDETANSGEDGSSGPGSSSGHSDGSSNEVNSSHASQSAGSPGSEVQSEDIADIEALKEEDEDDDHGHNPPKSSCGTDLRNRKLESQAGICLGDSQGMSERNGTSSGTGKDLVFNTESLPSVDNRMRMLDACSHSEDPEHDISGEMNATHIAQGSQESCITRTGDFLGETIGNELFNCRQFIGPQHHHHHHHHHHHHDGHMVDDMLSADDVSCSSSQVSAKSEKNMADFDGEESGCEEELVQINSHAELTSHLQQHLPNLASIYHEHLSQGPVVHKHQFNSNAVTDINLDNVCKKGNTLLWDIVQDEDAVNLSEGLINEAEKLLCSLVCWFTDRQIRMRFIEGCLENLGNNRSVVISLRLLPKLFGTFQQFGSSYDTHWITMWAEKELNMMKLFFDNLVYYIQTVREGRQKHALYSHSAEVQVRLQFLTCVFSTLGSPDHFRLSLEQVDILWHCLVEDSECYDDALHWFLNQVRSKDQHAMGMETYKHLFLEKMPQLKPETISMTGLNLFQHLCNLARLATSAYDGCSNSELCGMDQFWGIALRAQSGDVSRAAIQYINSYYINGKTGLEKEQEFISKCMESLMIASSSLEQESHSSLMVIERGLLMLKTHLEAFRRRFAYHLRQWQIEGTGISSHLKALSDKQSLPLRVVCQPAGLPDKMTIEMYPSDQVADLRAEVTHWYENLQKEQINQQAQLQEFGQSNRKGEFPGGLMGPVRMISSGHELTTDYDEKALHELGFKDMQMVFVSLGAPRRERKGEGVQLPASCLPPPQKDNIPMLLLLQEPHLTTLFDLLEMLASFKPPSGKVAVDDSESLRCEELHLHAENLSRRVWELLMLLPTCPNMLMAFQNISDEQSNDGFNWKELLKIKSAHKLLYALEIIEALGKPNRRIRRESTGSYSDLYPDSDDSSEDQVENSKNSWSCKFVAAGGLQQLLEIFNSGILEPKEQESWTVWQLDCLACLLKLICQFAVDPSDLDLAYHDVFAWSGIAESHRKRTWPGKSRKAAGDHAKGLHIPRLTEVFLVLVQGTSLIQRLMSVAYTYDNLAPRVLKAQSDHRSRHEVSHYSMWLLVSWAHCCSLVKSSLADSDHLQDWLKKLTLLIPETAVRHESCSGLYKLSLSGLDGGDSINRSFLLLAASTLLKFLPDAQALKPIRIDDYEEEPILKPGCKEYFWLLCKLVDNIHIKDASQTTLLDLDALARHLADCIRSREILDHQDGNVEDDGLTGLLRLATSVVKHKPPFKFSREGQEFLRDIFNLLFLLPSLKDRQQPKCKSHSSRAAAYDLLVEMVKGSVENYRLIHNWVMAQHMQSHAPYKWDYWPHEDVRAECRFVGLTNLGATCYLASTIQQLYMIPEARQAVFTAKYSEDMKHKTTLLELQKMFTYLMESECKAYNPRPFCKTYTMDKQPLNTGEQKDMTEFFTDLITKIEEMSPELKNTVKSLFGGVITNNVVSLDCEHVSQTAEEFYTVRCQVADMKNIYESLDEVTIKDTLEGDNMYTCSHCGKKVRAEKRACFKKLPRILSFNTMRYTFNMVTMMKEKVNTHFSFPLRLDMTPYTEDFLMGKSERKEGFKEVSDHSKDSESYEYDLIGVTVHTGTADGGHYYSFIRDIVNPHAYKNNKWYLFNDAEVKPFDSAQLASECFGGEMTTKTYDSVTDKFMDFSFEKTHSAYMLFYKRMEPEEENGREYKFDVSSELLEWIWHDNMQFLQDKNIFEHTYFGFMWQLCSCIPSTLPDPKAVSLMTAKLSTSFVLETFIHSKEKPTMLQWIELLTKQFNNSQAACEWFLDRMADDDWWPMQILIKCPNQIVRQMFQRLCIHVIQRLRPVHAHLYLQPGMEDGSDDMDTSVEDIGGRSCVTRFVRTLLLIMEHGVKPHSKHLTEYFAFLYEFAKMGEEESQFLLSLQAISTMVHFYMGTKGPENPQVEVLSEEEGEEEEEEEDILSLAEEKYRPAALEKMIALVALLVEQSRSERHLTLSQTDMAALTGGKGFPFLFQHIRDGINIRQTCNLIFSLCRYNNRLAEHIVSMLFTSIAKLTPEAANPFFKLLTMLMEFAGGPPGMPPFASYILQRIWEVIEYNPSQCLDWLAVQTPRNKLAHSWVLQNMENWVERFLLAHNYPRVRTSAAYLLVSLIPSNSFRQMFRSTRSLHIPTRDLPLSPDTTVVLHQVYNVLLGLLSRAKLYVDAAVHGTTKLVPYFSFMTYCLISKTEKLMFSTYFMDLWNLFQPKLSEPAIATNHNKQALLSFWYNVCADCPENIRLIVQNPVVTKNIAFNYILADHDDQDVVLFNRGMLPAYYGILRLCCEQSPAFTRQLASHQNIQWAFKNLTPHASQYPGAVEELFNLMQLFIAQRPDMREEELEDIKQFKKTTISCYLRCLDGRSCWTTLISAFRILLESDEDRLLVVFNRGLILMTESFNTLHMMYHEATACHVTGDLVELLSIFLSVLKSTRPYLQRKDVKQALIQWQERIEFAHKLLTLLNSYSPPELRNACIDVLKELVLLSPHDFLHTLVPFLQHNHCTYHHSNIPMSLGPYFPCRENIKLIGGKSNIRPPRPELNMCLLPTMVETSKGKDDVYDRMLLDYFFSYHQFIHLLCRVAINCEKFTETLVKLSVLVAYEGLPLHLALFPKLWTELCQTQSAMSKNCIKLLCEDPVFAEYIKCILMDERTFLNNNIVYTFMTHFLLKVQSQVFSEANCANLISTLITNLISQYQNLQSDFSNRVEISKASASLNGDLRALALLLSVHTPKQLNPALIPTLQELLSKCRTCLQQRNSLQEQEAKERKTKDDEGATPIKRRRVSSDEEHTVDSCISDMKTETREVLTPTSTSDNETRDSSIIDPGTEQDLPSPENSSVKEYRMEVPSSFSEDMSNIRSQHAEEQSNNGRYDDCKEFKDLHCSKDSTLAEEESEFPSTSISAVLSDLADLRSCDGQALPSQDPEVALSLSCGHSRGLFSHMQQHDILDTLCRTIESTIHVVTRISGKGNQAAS
In short: (§1)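 Triplicate samples of HEK293T lysate, 495 µg each, received fragment at 200 µM or vehicle for 3 h, followed by Biotin-Ahx-Ub-VS (0.5 µM final) for 1 h. After NeutrAvidin enrichment of labelled DUBs and LysC/trypsin digestion, peptides were run by diaPASEF LC-MS/MS. The values are average log2 fragment/vehicle ratios from global-median-normalised Spectronaut label-free quantities, tested by unpaired t-test on proteins having ≥2 unique peptides.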

USP36 = molecular target: T1, USP36 (UniProt Q9P275)
T1 sequence (whole entry): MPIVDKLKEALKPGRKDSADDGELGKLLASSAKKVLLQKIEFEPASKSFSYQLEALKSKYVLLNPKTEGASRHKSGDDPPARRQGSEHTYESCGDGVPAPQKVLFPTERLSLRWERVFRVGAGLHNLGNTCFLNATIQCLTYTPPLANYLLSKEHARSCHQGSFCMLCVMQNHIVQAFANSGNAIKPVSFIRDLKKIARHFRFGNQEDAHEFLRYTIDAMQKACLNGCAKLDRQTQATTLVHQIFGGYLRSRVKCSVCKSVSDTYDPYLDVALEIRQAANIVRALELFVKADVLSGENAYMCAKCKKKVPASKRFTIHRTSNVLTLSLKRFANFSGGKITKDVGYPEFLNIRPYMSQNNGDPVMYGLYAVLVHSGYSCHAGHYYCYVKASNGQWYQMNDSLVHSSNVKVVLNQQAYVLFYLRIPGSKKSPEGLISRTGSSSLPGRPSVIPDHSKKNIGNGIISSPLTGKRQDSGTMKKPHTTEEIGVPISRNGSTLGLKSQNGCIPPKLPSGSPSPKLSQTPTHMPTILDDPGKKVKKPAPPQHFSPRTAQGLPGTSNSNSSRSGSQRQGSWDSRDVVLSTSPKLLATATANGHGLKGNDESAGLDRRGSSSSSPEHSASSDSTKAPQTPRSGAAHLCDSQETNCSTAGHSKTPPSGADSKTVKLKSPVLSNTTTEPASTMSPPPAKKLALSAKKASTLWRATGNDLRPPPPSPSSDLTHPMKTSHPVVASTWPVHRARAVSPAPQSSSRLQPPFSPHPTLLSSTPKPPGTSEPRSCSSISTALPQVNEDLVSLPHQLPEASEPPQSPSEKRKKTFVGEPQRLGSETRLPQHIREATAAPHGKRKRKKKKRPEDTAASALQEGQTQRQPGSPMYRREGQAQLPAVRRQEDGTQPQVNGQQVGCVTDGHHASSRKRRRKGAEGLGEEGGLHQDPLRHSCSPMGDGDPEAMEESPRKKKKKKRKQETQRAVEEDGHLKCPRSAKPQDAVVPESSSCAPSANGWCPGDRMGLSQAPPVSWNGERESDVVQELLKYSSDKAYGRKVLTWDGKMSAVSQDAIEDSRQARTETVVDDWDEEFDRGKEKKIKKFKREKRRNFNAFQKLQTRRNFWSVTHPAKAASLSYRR
In short: as §1

USP38 = molecular target: T2, USP38 (UniProt Q8NB14)
T2 sequence (whole entry): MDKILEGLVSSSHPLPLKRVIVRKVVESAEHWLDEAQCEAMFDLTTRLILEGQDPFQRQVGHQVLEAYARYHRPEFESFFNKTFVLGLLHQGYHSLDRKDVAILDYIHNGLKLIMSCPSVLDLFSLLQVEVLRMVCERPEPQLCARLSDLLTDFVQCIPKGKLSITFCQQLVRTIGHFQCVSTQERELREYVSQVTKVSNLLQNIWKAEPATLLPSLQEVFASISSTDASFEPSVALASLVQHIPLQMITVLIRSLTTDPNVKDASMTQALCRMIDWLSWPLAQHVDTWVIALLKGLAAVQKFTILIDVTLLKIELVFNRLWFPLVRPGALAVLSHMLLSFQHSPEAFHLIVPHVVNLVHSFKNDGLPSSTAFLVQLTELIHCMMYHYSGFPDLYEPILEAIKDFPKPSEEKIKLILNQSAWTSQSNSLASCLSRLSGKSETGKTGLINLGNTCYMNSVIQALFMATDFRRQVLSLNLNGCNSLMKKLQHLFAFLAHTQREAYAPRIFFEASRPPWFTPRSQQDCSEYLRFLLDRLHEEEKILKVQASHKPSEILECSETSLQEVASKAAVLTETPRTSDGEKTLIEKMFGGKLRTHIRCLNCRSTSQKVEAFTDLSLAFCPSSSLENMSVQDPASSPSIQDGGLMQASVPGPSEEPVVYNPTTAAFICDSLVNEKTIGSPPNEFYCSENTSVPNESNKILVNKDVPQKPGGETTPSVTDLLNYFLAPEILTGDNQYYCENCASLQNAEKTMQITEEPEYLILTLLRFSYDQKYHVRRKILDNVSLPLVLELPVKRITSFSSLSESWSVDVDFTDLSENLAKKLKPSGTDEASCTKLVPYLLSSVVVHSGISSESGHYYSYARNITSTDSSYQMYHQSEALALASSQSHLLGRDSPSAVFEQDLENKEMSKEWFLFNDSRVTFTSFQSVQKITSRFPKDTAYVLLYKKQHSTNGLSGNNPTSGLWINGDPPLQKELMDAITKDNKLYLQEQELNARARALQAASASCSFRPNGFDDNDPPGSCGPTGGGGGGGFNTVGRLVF
In short: as §1

USP39 = molecular target: T3, USP39 (UniProt Q53GS9)
T3 sequence (whole entry): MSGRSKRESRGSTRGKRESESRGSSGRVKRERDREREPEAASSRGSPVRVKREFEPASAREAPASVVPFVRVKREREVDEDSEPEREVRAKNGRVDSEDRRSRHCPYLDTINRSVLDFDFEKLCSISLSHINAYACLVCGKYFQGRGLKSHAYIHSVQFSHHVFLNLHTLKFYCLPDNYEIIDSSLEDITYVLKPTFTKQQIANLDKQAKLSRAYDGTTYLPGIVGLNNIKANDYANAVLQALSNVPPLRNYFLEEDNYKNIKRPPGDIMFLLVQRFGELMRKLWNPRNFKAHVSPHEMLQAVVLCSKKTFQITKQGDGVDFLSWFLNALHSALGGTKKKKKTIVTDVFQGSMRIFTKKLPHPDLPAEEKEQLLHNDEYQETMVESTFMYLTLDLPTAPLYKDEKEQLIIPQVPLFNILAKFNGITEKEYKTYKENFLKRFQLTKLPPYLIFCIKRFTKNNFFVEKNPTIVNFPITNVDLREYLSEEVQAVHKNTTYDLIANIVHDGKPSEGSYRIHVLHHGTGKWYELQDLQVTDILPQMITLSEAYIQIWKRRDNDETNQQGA
In short: as §1

USP4 = molecular target: T4, USP4 (UniProt Q13107)
T4 sequence (whole entry): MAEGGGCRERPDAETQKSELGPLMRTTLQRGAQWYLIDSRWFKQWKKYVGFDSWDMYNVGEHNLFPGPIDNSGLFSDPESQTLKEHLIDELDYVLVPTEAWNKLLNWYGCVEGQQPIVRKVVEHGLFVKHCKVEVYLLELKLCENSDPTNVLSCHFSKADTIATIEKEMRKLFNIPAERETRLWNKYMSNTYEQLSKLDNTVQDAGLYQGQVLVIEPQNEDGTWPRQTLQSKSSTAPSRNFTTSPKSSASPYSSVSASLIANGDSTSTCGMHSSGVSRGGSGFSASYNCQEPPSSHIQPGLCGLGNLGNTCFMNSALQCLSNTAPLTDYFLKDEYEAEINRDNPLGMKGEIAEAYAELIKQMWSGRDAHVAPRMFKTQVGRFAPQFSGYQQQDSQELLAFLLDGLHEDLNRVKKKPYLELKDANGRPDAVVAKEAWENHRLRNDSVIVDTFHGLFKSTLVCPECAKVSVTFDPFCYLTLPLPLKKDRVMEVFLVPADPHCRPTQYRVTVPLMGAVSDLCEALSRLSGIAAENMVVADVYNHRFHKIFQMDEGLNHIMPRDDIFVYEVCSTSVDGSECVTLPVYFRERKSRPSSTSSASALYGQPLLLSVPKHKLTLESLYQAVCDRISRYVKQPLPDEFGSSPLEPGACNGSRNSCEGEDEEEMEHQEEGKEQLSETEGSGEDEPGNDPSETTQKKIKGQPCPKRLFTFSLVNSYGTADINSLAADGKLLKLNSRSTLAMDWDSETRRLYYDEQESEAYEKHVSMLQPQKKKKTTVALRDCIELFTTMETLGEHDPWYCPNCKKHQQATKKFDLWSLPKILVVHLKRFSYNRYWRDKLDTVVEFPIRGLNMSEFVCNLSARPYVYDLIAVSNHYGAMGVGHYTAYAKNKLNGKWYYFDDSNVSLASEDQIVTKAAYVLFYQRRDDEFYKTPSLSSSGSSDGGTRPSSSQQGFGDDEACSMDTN
In short: as §1

Measured: log2 ratio of Biotin-Ahx-Ub-VS probe labelling

O=C(CCl)NCCc1cccc2ccccc12
inactive: USP34 -0.192 | USP36 -0.0173 | USP38 0.0792 | USP39 -0.0508 | USP4 0.143
